CYP2C9 inhib – blocks human cytochrome P450 2C9; inhibition, % at 5 µM; hit rate 20% among 96,000; CYP2C9 Supersomes, luciferin-H conversion, luminescence;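 active = blocking of liver enzyme CYP2C9 beyond about 50% at 5 µM, limit read from the data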
Target sequence (P11712 whole entry, looked up): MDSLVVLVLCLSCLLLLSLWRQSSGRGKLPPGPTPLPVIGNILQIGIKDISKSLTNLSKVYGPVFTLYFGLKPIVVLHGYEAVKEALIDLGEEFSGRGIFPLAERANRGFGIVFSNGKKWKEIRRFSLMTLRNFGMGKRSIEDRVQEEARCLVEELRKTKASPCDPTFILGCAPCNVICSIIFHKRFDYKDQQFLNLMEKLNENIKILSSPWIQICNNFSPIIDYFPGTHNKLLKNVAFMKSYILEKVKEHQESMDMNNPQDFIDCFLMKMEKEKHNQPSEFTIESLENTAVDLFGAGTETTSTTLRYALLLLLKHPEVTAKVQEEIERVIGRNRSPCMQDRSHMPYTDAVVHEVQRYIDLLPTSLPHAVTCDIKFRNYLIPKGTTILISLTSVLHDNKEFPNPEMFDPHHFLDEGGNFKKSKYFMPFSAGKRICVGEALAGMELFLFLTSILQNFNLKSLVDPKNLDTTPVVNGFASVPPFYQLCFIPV
CYP2C9 activ – CYP2C9 (human) activation; P11712; recombinant CYP2C9, luciferin-H conversion, luminescence; active compounds read high; factor 1 = untreated enzyme, 0 = blocked; activation factor at 5 µM; hit rate 1.4% among 96,000; AID 1024;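 active = activation factor of 2 or more for CYP2C9 at a 5 µM dose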;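 also: 0 = sulfaphenazole-blocked wells and 1 = vehicle-only wells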
cytoskel mod – alters cytoskeleton assembly in HUVEC cells; AID 836; HUVEC TNFa F-actin phalloidin imaging, high content; hit rate 0.18% among 91,000; inhibition, % at 2 µM;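 active = inhibition above the batch mean plus 3 SD and confirmed as a hit by visual image inspection, cut at about 30% in these data, passing the limit was not always enough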
E-sel TNF inh – blocks E-selectin expression induced by TNF alpha. HUVEC TNFa-induced E-selectin immunofluorescence, high content. hit rate 0.71% among 120,000. inhibition, % at 2 µM. AID 1246;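 active = inhibition above the batch mean plus 3 SD, and confirmed as a hit on visual image review, cut at about 43% in these data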;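 also: 0% = TNF-stimulated DMSO wells and 100% = unstimulated control wells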
CYP2C19 activ – cytochrome P450 2C19 (human) activation; 96,000 tested, under 10 active; recombinant CYP2C19, luciferin-H EGE luminescence; active compounds read high; 0 = fully inhibited enzyme, 1 = untreated enzyme; P33261; activation factor at 5 µM;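 active = activation factor of at least 2 at 5 µM in the primary screen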;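 also: 0 = wells with 2.5 mM tranylcypromine and 1 = vehicle-only wells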
CYP2C19 inhib – blocks human cytochrome P450 2C19. hit rate 21% among 96,000. inhibition, % at 5 µM. CYP2C19 Supersomes, luciferin-H EGE luminescence, 30 min. P33261;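 active = CYP2C19 inhibition above a set limit at 5 µM in the primary screen, cut at about 50% in these data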;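 also: plate controls were negative control wells for no effect and 2.5 mM tranylcypromine positive control for full effect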
* marks the source's active call; other numbers are inactive results; . = not tested or not shown. An excerpt weighted towards active compounds, which were near 22% of everything screened.

SMILES	CYP2C9 inhib	CYP2C9 activ	cytoskel mod	E-sel TNF inh	CYP2C19 activ	CYP2C19 inhib
CCOC(=O)c1oc2ccccc2c1CSc1nnc(-c2ccco2)o1	69*	0.3	.	17	0.9	14
CC(C)(C)c1cc(N/C=C\c2nnnn2-c2ccc(Br)cc2)no1	.	.	-12	-59	.	.
Cc1cccc(-n2nnc(C(=O)NCc3ccccc3)c2N)c1	.	.	2	10	.	.
COc1ccccc1NS(=O)(=O)c1cccc(C(=O)NN)c1	-19	1.2	-13	-5	0	97*
O=[N+]([O-])c1ccc(Cl)c(/C=N/Nc2nc(N3CCOCC3)nc(N3CCOCC3)n2)c1	12	0.9	-13	6	0.8	19
COc1ccc(N(CC(=O)N2CCC(C)CC2)S(=O)(=O)c2c(C)nn(C)c2C)cc1	37	0.6	4	.	0.3	75*
CCC1Cc2c(nc3c4c(nc(N5CCOCC5)c(C#N)c24)NC(C)=N3)O1 (stereo not drawn)	.	.	11	5	.	.
COC(=O)c1nn(-c2ccccc2)c(=O)cc1Oc1ccc(Cl)cc1	8	0.9	3	-33	0.8	24
Cc1cccc2nc(CSc3nnnn3-c3ccccc3)cn12	37	0.6	-13	.	0.2	84*
Cc1ccc(C(=O)O)cc1NC(=S)NC(=O)C(c1ccccc1)c1ccccc1	38	0.6	2	13	0.9	10
CC(C)OC(=O)/C(=C/c1ccc2c(c1)c1ccccc1n2C)NC(=O)c1ccccc1	.	.	.	26	.	.
N#Cc1cccc(NC(=O)Cc2ccccc2)c1	.	.	.	0	.	.
CC1CCC(C(C)C)C(OP(=O)(c2ccc(N(C)C)cc2)C(O)c2cccnc2)C1 (stereo not drawn)	.	.	.	7	.	.
Cn1c(=O)c2ncn(CC(=O)Nc3cc(C(F)(F)F)ccc3N3CCOCC3)c2n(C)c1=O	57*	0.4	-14	-3	0.6	41
CCOC(=O)CCSc1nc(C)c2cc(C)ccc2n1	58*	0.4	9	29	0.2	78*
CCCc1nc(SCc2ccccn2)c2c(=O)n(C)c(=O)n(C)c2n1	71*	0.3	0	.	0.6	45
COc1cc(NC(=O)CN2CCCCC2)c(C)cc1[N+](=O)[O-]	.	.	.	-23	.	.
CCOc1ccc(S(=O)(=O)Nc2cc(S(=O)(=O)N(CC)CC)ccc2N2CCCC2)cc1	.	.	.	-30	.	.
CCNc1nc(NC(C)C)nc(SCCOC(=O)c2ccccc2)n1	.	.	.	-3	.	.
Cc1sc2ncnc(SCC(=O)NCC(C)C)c2c1C	61*	0.4	-18	7	0.7	26
CCOc1ccc(C(=O)Nc2cc(-c3nc4ccccc4[nH]3)ccc2C)cc1[N+](=O)[O-]	65*	0.4	-6	-4	0.2	82*
O=C(NCc1ccco1)c1ccccc1NS(=O)(=O)c1cccs1	72*	0.3	-21	-12	0.2	81*
CCOc1ccc(S(=O)(=O)Nc2ccccc2C(=O)NCC2CCCO2)cc1 (stereo not drawn)	35	0.7	16	.	0.3	71*
COc1ccc(NC(=O)COc2ccccc2)c(OC)c1	84*	0.2	-7	18	0.1	92*
N/C(=C/C(=O)c1ccccc1O)C(F)(F)F	.	.	.	-24	.	.
SMILES	CYP2C9 inhib	CYP2C9 activ	cytoskel mod	E-sel TNF inh	CYP2C19 activ	CYP2C19 inhib
Cc1cc2ccccc2n1CCNC(=O)Cc1ccccc1	81*	0.2	-14	-1	0	96*
Clc1ccccc1C(c1nnnn1Cc1ccco1)N1CCN(Cc2ccco2)CC1 (stereo not drawn)	17	0.8	-4	-2	0	96*
Cn1c(SCC(=O)NCCN2C(=O)CSC2=O)nnc1-c1ccccc1	.	.	.	-23	.	.
CCSc1nnc(NC(=O)C2(C)Cc3ccccc3C(=O)O2)s1 (stereo not drawn)	74*	0.3	24	-12	1	-4
Cc1ccc2cc(C#N)c(SCC(=O)NCc3ccco3)nc2c1	75*	0.2	-9	-8	0.9	11
CCOC(=O)c1[nH]c(C)c(C(=O)N2CCN(c3cccc(Cl)c3)CC2)c1C	88*	0.1	.	3	0.3	68*
CC1CC(N(C(=O)c2ccc(Cl)cc2)c2ccccc2)c2ccccc2N1C(=O)c1ccco1 (stereo not drawn)	97*	0	12	0	0.1	91*
Cc1cnnn1-c1ccc(C(=O)CCl)cc1	-14	1.1	-1	1	1.3	-26
NC(=O)c1ccccc1NS(=O)(=O)Cc1ccc(Cl)cc1	-57	1.6	3	-8	0.3	66*
CCOC(=O)C(NCc1ccccn1)(NC(=O)c1cccnc1)C(F)(F)F (stereo not drawn)	10	0.9	8	19	0.8	16
Nc1cc(N)nc(SCC(=O)Nc2ccc3c(c2)OCCCO3)n1	45	0.6	26	5	0.7	26
COc1ccc(-n2nnnc2SCC(=O)N2CCCC2)cc1OC	-45	1.4	-2	.	0.9	13
CCn1c(COc2ccc(Cl)cc2)nnc1SCC(=O)Nc1ccc2c(c1)OCCO2	-1	1	-37	4	1.1	-8
Cc1ccc(S(=O)(=O)N2CCCC(C(=O)NCc3cccnc3)C2)cc1Cl (stereo not drawn)	23	0.8	16	31	0.1	86*
COc1ccc(-c2nc3n(n2)C(c2ccccc2Cl)C(C(N)=O)=C(C)N3)cc1 (stereo not drawn)	15	0.8	-2	7	0.5	53*
Cc1nc(SCCO)c2oc3ccccc3c2n1	48	0.5	16	-11	0.7	27
CCOC(=O)c1cc2c(nc1N)CC(C)(CC)OC2 (stereo not drawn)	32	0.7	0	5	0.1	92*
COc1cc(S(=O)(=O)N2CCN=C2c2ccccc2)ccc1F	-10	1.1	-5	18	0.3	74*
CCc1cccc2c(C(=O)CCl)c[nH]c12	.	.	.	-19	.	.
CCOc1ccc(-n2cc(C(=O)N3CCC(C)CC3)c3cc(OC)c(OC)cc3c2=O)cc1	20	0.8	.	-11	0.8	16
COc1ccc(S(=O)(=O)N(C)CC(=O)Nc2ccccc2C(F)(F)F)cc1	-93	1.9	3	22	0.2	81*
O=C(CC1(O)C(=O)N(CCc2ccccc2)c2ccccc21)c1ccco1 (stereo not drawn)	74*	0.3	.	.	0.3	71*
Cc1cc(C)c2cc(CN(CC3CCCO3)S(=O)(=O)c3ccc4c(c3)OCCO4)c(=O)[nH]c2c1 (stereo not drawn)	73*	0.3	-21	5	0.6	36
COc1ccc(NC(=O)Cc2c(C)n(C(=O)c3ccc(Cl)cc3)c3ccc(OC)cc23)cc1	.	.	.	-5	.	.
O=C(COC(=O)c1cccc(S(=O)(=O)N2CCN(c3ccc(F)cc3)CC2)c1)NCC1CCCO1 (stereo not drawn)	.	.	.	-33	.	.
SMILES	CYP2C9 inhib	CYP2C9 activ	cytoskel mod	E-sel TNF inh	CYP2C19 activ	CYP2C19 inhib
Cc1ccccc1-c1nnc(SCc2ccccc2)o1	59*	0.4	10	36	0.3	73*
CC(C)=CC/C=C1\CCC(C(=O)O)C(C(=O)O)C1 (stereo not drawn)	7	0.9	10	18	1.1	-13
COc1ccc(OC)c(CN2CCN(c3ccccc3OC)CC2)c1	36	0.6	.	8	0.2	78*
O=C(OCc1ccc(Cl)cc1)c1cnccn1	5	1	-4	2	0.6	42
N#Cc1nc(Cc2ccccc2)oc1NCc1ccccc1Cl	56*	0.4	-39	.	0.4	63*
O=C1CC(C(=O)NC2CCCCC2)C(c2ccccc2)O1 (stereo not drawn)	-30	1.3	-5	-6	0.9	13

Compound activity as filed in PubChem.
